Bioassay records: PubChem BioAssay, several laboratories
Shn3 inh set2: reduces Shn3 3'UTR luciferase signal in osteoblasts; Clone20 osteoblast Shn3 3'UTR firefly luciferase, 24 h; inhibition, % at 12.5 µM; 0.52% of 360,000 active; AID 588674;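 active = mean inhibition of at least 75% with every replicate also reaching 75%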;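 note: 0% = median of neutral control wells and 100% = pilot-screen positive control compound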
CF NFkB block: cystic fibrosis NF-kB activation inhibition; 0.86% of 360,000 active; inhibition, % at 5 µM; AID 588850; KKLEB NF-kB-GFP reporter, PAF-induced, GFP fluorescence overnight;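 active = at least 50% inhibition at 5 µM, scaled per plate between neutral and stimulator controls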;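 note: PAF is a Pseudomonas aeruginosa culture filtrate used as stimulus; plate controls were PAF-stimulated DMSO wells for no effect and unstimulated DMSO wells for full effect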
HIF-2a inh: HIF-2a inhibition; 0.72% of 360,000 active; 786-0 RCC cells HIF-2a reporter, luciferase luminescence, overnight; inhibition, % at 18.8 µM;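 active = inhibition of the luminescence signal of 40% or more relative to plate controls, in a single-dose primary screen at 18.75 µM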
Peg3 promoter: inhibitors of Peg3 promoter; inhibition, % at 20 µM; HeLa PEG-Prom luciferase reporter, luminescence, overnight; AID 588405; 1.7% of 360,000 active;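 active = inhibition of at least 50% at 20 µM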
TRPM1 prom inh: MITF TRPM1 promoter inhibition in SK-MEL-5 cells | 0.83% of 330,000 active | SK-MEL-5 TRPM1 promoter luciferase, 24 h | inhibition, % at 12.5 µM;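 active = mean inhibition across replicates of 60% or more, whatever share of single replicates reaches that level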
KKLEB tox: CF airway cell cytotoxicity counter-screen; 0.36% of 360,000 active; activity change (cytotoxicity), % at 5 µM; KKLEB CF airway cells viability, ATPlite luminescence, overnight; active compounds read low; cells stimulated with P. aeruginosa culture filtrate;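 active = corrected activity change at or below -50% at 5 µM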
Mdm2 MdmX conf: confirmation of inhibitors of human Mdm2/MdmX interaction, set 2. AID 504601. inhibition, % at 8 µM. SaOS-2 split-luciferase Mdm2/MdmX complementation, luminescence. shares compounds with HIF-2a inh. 99% of 740 active;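 active = mean inhibition of the luminescence signal across two replicates at or above 26 percent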
HIF-2a inh conf: confirmation of HIF-2a inhibitors | 786-0 RCC cells, HIF-2a luciferase reporter luminescence, overnight | 56% of 1,800 active | AID 651580 | inhibition, % at 18.8 µM | shares compounds with HIF-2a inh;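 active = mean inhibition across four replicates of at least 40 percent at the single tested concentration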
HIF-1a cs: counter-screen for HIF-2a inhibitors: HIF-1a inhibition in MiaPaCa-2 cells | 72% of 1,800 active | MiaPaCa-2 HIF-1a luciferase reporter, desferoxamine, overnight | AID 651589 | shares compounds with HIF-2a inh | inhibition, % at 18.8 µM;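 active = mean inhibition of the reporter signal across four replicates at the single tested dose of 50% or more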
An asterisk follows results filed as active; . = no result shown. An excerpt weighted towards active compounds, which were near 2.7% of everything screened.

SMILES	Shn3 inh set2	CF NFkB block	HIF-2a inh	Peg3 promoter	TRPM1 prom inh	KKLEB tox	HIF-2a inh conf	HIF-1a cs	others
O=C(Nc1ccc(Cl)cc1)c1nc[nH]c1C(=O)NCCN(CCNC(=O)c1[nH]cnc1C(=O)Nc1ccc(Cl)cc1)CCNC(=O)c1[nH]cnc1C(=O)Nc1ccc(Cl)cc1	10	71*	-42	101*	40	-56*	.	.	Mdm2 MdmX conf=100*
CN(C)C/C=C/C(O)(c1ccccc1)c1ccccc1	-2	-5	16	10	2	12	.	.
CCOC(=O)c1cc(-c2csc(-c3ccc(C(C)(C)C)cc3)n2)on1	37	-4	57*	-8	4	0	58*	4
Cn1c(=O)c2c(nc(CN3CCc4ccccc4C3)n2Cc2cccc(Cl)c2)n(C)c1=O	26	40	43*	41	.	-2	15	76*
COc1ccc(C(=O)/C=C/C(=O)N(CC(=O)NCCC(C)C)Cc2cccs2)c(O)c1	98*	-20	96*	105*	84*	-3	91*	56*
Cc1cc(=O)n2nc(N3CCCC(C(=O)Nc4cccc(C)c4C)C3)sc2n1 (stereo unspecified)	3	-9	1	4	.	-12	.	.
O=C(C[n+]1cc(-c2ccccc2)n2c1CCCCC2)c1ccc(Cl)cc1	3	3	-21	10	12	-6	.	.
COc1cc(CNC(=O)Nc2nc(C(N)c3ccccc3)cs2)cc(OC)c1OC (stereo unspecified)	-13	10	7	-1	.	0	.	.
Cc1ccc(N(CC(=O)NCCc2ccc(F)cc2)S(=O)(=O)c2ccc(Cl)c([N+](=O)[O-])c2)c(C)c1	13	-1	92*	104*	48	-2	32	108*
CCCNC(=O)c1nnsc1S(=O)c1ccc(Cl)cc1 (stereo unspecified)	96*	84*	44*	104*	67*	-5	25	99*
COc1ccc(N2C(=O)c3ccccc3NC(=O)C2C(=O)Nc2ccc(N3CCOCC3)cc2)cc1 (stereo unspecified)	.	.	-13	.	.	.	.	.
O=C(Nc1ccc(NC(=O)c2ccco2)cc1)c1ccc2c(c1)OCCO2	8	10	46*	-37	19	11	69*	11
COc1cc(/C=C2/SC(=S)N(Cc3ccccc3)C2=O)ccc1OCC(=O)O	5	25	-15	-6	-11	-2	.	.
O=C(CCCN1C(=O)/C(=C/c2ccco2)SC1=S)Nc1cccc(C(=O)O)c1	5	-7	14	5	-11	3	.	.
FC(F)(F)c1nnc(-c2ccccc2)nc1Sc1ccc(Cl)cc1	92*	-14	62*	74*	42	5	48*	91*
Cc1ccc(NC(=O)/C(C#N)=C/c2cn(CC(=O)NCc3ccco3)c3ccccc23)cc1C	9	18	8	36	12	1	.	.
O=[N+]([O-])c1ccc(Oc2cccc(Br)c2)c2ccncc12	-13	32	45*	36	13	-23	29	77*
CCCCNC(=O)C1(C)CCCCN1C(=O)c1c(C)noc1C (stereo unspecified)	-20	5	1	-7	.	-13	.	.
Cc1ccc(CN2CC(N3CCN(CC4CC4)CC3)CS2(=O)=O)cc1 (stereo unspecified)	0	4	2	17	.	-8	.	.
CCc1ccc(-c2nc(CSCC(=O)NCCCN3CCCC3=O)c(C)o2)cc1	15	0	45*	14	7	-11	-5	16
COc1cccc(NC(=O)CSc2nc3c([nH]c4ccccc43)c(=O)n2C)c1	15	2	51*	59*	31	-17	0	26
O=C(CN1C(=O)c2ccccc2S1(=O)=O)c1ccc(OC(F)F)cc1	74	-3	52*	56*	65*	5	75*	64*
CC1=C(C(=O)N2CCCCCC2)CC(CC(=O)NCCCCc2ccccc2)C(=O)N1CCC1=CCCCC1 (stereo unspecified)	.	.	-5	.	.	.	.	.
C=CS(=O)(=O)c1ccc(Oc2ccc(S(=O)(=O)C=C)cc2)cc1	96*	99*	90*	107*	89*	-56*	90*	106*
